Compound activity: PubChem BioAssay, National Center for Advancing Translational Sciences (NCATS)
Sm TGR inh: blocks Schistosoma mansoni thioredoxin glutathione reductase. purified TGR, DTNB reduction, TNB absorbance 405 nm. actives 3% (n = 360,000). Potency, µM (highest dose often 114 µM), for inactives: at the top dose activity change, negative = inhibition, usual class: inhibitors. Q962Y6; further: potency means the concentration at half of the fitted maximal effect; nearly all actives have a fitted effect of over 60% in size
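First, TGR (20 nM dispensed) and NADPH were mixed with compound. Second, a 15 min room-temperature incubation followed. Third, further NADPH and then DTNB were added to start the reaction. Finally, TNB absorbance was monitored kinetically.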
HCMV inh: inhibitors of human cytomegalovirus. actives 4.5% (n = 410,000). activity change, negative = inhibition, % at 57.5 µM. HFF cells, HCMV-luciferase reporter, 72 h; stronger effect = lower value; in the data active means activity change below about -60%; inconclusive means no clear call, values can overlap the other calls; inactive means above about -39%
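Two compound doses tested in HFFs infected with HCMV-luciferase, MOI 1 PFU/cell, 72 h at 37C. Lysate luminescence read with OneGlo; data normalized against buffer-only and 10uM Salinomycin inhibitor controls.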
Giardia FBPA inh: Giardia lamblia aldolase inhibition; A8B2U2; purified Giardia FBPA; Potency, µM (highest dose often 59.6 µM), without a hit: at the top dose activity, negative = inhibition, hits mostly inhibitors; actives 0.71% (n = 290,000); further: potency means the concentration at half of the fitted maximal effect; nearly all actives have a fitted effect of over 55% in size
Target sequence (A8B2U2 whole entry, looked up): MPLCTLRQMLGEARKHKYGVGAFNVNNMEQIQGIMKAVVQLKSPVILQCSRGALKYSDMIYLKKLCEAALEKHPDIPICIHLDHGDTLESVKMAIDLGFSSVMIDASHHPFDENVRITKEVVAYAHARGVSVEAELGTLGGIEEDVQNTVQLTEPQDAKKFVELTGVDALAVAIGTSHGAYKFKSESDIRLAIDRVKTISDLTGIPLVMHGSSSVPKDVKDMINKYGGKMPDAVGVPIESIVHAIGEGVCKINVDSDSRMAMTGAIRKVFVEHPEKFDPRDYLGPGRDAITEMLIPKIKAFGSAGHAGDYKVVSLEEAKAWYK
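Giardia FBPA (40 nM reagent) was preincubated 10 min at RT with compound (up to 57.5 uM final), then substrate plus GAPDH/TPI/NAD/arsenate coupling system with diaphorase/resazurin was added; resorufin fluorescence (525/598 nm) was read after 20 min.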
TbPYK inhibitor: T. brucei pyruvate kinase inhibition; TbPYK enzyme, Kinase-Glo Plus ATP luminescence, 45 min; Potency, µM (titrated, usually from 76.8 µM), for inactives: top-dose activity, negative = inhibition, actives largely listed as inhibitors; actives 0.12% (n = 410,000); Q57TT1; further: potency means the concentration at half of the fitted maximal effect; nearly all actives have a fitted effect of over 50% in size
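T. brucei PYK with substrate was exposed to pin-transferred compounds across a concentration series, then started with 130 uM ADP (final). After 45 min at room temperature, Kinase-Glo Plus luminescence was read, normalized and curve-fitted.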
FMDV antiviral: blocks foot and mouth disease virus; FMDV antiviral cell-based qHTS; Potency, µM (series often up to 57.9 µM), without a hit: at the top dose activity change, negative = inhibition, usual class: inhibitors; actives 1.2% (n = 410,000); AID 1159524; calls by dose curve; tested in HEK293T cells; further: read-out not given here; potency means the concentration at half of the fitted maximal effect; nearly all actives have a fitted effect of over 45% in size
RE007 growth inh: less growth of the S. pombe RE007 Vpr strain. S. pombe RE007 Vpr strain, BacTiter-Glo ATP luminescence, 24 h. Potency, µM (highest dose often 92.2 µM), for inactives: top-dose activity change, negative = less growth, actives largely listed as inhibitors. actives 0.21% (n = 360,000). AID 651644; active means well fitted falling curve with a large enough effect; inconclusive means small, poorly fitted or top-dose-only effect; inactive means no such curve, though single readings can be large or run the other way; further: potency means the concentration at half of the fitted maximal effect; nearly all actives have a fitted effect of over 50% in size
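Fission yeast RE007 carrying one integrated HIV-1 vpr copy, seeded at OD 0.01 in PMG+AL medium with 23 nL pinned compound. Grown 24 h at 30 degrees; viability read by BacTiter-Glo luminescence after 5 min.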
An asterisk follows results filed as active; u = inconclusive; x = no result given; [ ] = remark or other dose. Sampled rows, rich in hits. Any-hit rate of the full collection: about 7.7%. Unless noted, the call rests on the fitted dose curve; in most records, active means well fitted curve in the direction sought with a large enough effect; inconclusive means small, poorly fitted or top-dose-only effect, or another doubt; inactive means no such curve, though single readings can be large; an effect the other way counts as inactive or inconclusive. On the % scale 0 is the no-effect control and ±100 the full control effect.

SMILES	Sm TGR inh	HCMV inh	Giardia FBPA inh	TbPYK inhibitor	FMDV antiviral	RE007 growth inh
O=C(Nc1ccc(C(=O)N2CCC(N3CCOCC3)CC2)cc1)c1ccc(Br)o1	31.6µM*	6.2	x	-2.9%	-12.8%	59.4%
O=C(COc1ccc(C(=O)c2ccccc2)cc1)NC1CCCCCC1	8.1%	u	4.9%	3.2%	u	-16.3%
Cc1c(NC(=O)c2cccc(-c3cc4ccccc4oc3=O)c2)cccc1-c1nc2ncccc2o1	6.0%	-67.6*	-3.9%	3.2%	-22.6%	3.2%
Cc1ccn2cc(-c3cccc(S(=O)(=O)N4CCCC4)c3)nc2c1	-8.7%	-64.1*	-17.1%	-2.6%	-2.5%	1.9%
O=C1CCCC2=C1C(c1ccc(O)c(O)c1)c1c(ccc3ncccc13)N2 (stereo unspecified)	u	-14.4	6.29µM*	17.8µM*	9.9%	-2.4%
Cc1cccc(CNc2ncnc3ccc(-c4ccc(C(=O)N(C)C)cc4)cc23)c1	x	x	-7.7%	x	-14.8%	x
Oc1ccc2ccccc2c1C=NC1CCCCC1	39.8µM*	-29.4	u	28.6%	9.0%	-26.0%
Cc1onc(-c2ccccc2)c1C(=O)N/N=C/c1cc(Br)c(Br)o1	-12.2%	-28.0	-19.4%	2.4%	25.1µM*	10.1%
CCOC(=O)c1cnn(-c2cc(C)cc(C)c2)c1N	2.3%	17.2	-0.3%	-4.9%	1.1%	-9.2%
CSc1nc(N)c2ncn([C@@H]3O[C@H](COP(=O)(O)OP(=O)(O)O)[C@H](O)[C@H]3O)c2n1	x	x	0.5%	x	x	x
CCOC(=O)C(=O)NCc1ccc(/C=C2/N=C(C)C(C(=O)OCC)=C2O)o1	31.6µM*	-14.7	u	-4.1%	-14.8%	-5.3%
Cc1sc2ncn(-n3c(C)ccc3C)c(=O)c2c1C	u	-31.4	6.9%	-1.9%	u	5.5%
COc1ccc(C2=NCC(=O)N(CC(=O)NCc3ccco3)c3sc4c(c32)CCCC4)cc1OC	22.4µM*	u	2.0%	6.1%	x	11.2%
CC(=O)N1CCN(c2cc(-c3ccccc3)nc3cc(-c4cccc(Cl)c4)nn23)CC1	x	-89.4*	x	4.6%	17.8µM*	u
COc1cccc(CNS(=O)(=O)c2c(C(=O)N3CCC(C)CC3)c(C)n(C)c2C)c1	5.5%	-3.1	x	-7.4%	30.6%	x
Cc1ccc2c(c1)CN(CCNC(=O)c1n[nH]c3c1CCCC3)CC(C)O2 (stereo unspecified)	x	x	x	x	2.6%	x
CCc1cc(C(=O)N2CCCC(C(=O)c3cccc4ccccc34)C2)n(C)n1 (stereo unspecified)	4.0%	-60.0*	-0.4%	-1.6%	u	3.8%
O=C(NCCNc1cc(Cl)ccc1[N+](=O)[O-])c1ccco1	-4.5%	-74.9*	-6.0%	3.5%	24.6%	13.4%
COCc1n[nH]c(=S)n1-c1ccccc1	0.9%	32.5	u	u	24.4%	6.6%
COc1cccc(C(C)(O)c2nc(-c3cccc(C(=O)O)c3)cs2)c1 (stereo unspecified)	x	2.8	x	-1.5%	18.1%	8.7%
Clc1ccccc1CN1CCC(Cc2ccccc2)CC1	6.3%	-101.0*	-22.1%	24.9%	-2.5%	-10.5%
COC(=O)c1cccc(NC(=O)/C=C/c2cccc([N+](=O)[O-])c2)c1	10.0%	-1.6	1.6%	-3.4%	u	2.7%
C/C1=C2/[N-]C(C(CC(N)=O)[C@@]2(C)CCC(=O)NCC(C)OP(=O)([O-])O[C@H]2[C@@H](O)[C@@H](n3cnc4cc(C)c(C)cc43)O[C@@H]2CO)[C@]2(C)N=C(/C(C)=C3N=C(/C=C4N=C1C(CCC(N)=O)C\4(C)C)[C@@H](CCC(N)=O)[C@]\3(C)CC(N)=O)[C@@H](CCC(N)=O)[C@]2(C)CC(N)=O.CC(=O)O.[Co] (stereo partly specified)	x	x	x	-9.5%	x	x
Nc1ncn(C23CC4CC(CC(C4)C2)C3)n1	0.9%	-13.1	2.6%	4.0%	-6.7%	-16.9%
CCOc1ccc(Nc2nc3ccccc3n3c(CC)nnc23)cc1	-8.6%	0.0	x	-3.9%	-5.5%	x
SMILES	Sm TGR inh	HCMV inh	Giardia FBPA inh	TbPYK inhibitor	FMDV antiviral	RE007 growth inh
COc1ccc(OC)c(C(=O)CN2C(=O)NC(C)(c3ccccc3)C2=O)c1 (stereo unspecified)	-0.7%	-60.7*	3.8%	5.5%	-12.4%	17.6%
CO[C@@]1(NC(=O)Cc2cccs2)C(=O)N2C(C(=O)O)=C(COC(N)=O)CS[C@@H]21	35.5µM*	x	u	5.9%	-17.3%	-7.5%
Cc1cc(C)nc(NNS(=O)(=O)c2ccc(Cl)cc2)n1	x	-60.6*	x	-2.8%	2.5%	-6.3%
CC(NC(=O)c1cccc(C(F)(F)F)c1)C(c1ccccc1)N1CCOCC1 (stereo unspecified)	-5.3%	-62.5*	-10.2%	5.5%	-23.3%	-12.3%
O=C(O)COc1ccccc1/C=N/NC(=O)C(O)c1ccccc1 (stereo unspecified)	3.7%	19.5	-7.5%	4.6%	0.7%	0.7%
CC1(C)Cc2nc3oc4c(N(CCO)Cc5ccccc5)ncnc4c3cc2CO1	1.2%	u	4.0%	5.5%	31.6µM*	-13.9%
O=C(CCn1c(=O)c2cccn2c2cccnc21)N1CCN(c2ccccc2)CC1	10.1%	-19.4	x	-5.0%	-15.1%	x
Nc1c(-c2ccccc2)nc(Cl)nc1-c1ccccc1	14.4%	u	2.0%	-2.2%	0.0%	13.1%
CC(=O)Nc1ccc(OS(=O)(=O)c2ccc([N+](=O)[O-])cc2)cc1	3.3%	-62.2*	-13.4%	0.9%	3.4%	2.3%
O=C(NCc1cccnc1)c1cccc(F)c1	3.7%	29.3	2.5%	3.6%	u	-18.7%
Cc1ccc(NC(=O)CCNS(=O)(=O)c2ccc3c(c2)CCCC(=O)N3)cc1	-3.9%	-5.2	x	-1.5%	-5.7%	x
Oc1ccc(C[C@H]2NCCc3cc(O)c(O)cc32)cc1O	17.8µM*	11.2	-1.0%	10.8%	3.0%	-11.7%
Cc1cccc(N2CCN(Cc3nnc(-c4ccccc4C)o3)CC2C)c1 (stereo unspecified)	7.2%	-0.9	x	-6.8%	-3.8%	x
COc1ccc(-c2cc3nc(C)c(CCC(=O)Nc4ccc(F)cc4F)c(C)n3n2)c(OC)c1	3.4%	19.0	x	0.2%	20.3%	x
CC(C)CC1C(=O)N(Cc2cn(CCC3OCCO3)nn2)CCS(=O)(=O)N1Cc1ccc(-c2ccc(F)cc2)cc1 (stereo unspecified)	x	-23.5	x	-0.3%	-5.9%	-22.3%
Cn1nnc(NC(=S)NC(=O)c2cccc3c(Br)cccc23)n1	-20.8%	0.0	u	1.3%	-11.6%	12.2%
CC1CCN(Cc2c(C(=O)N/N=C/c3cc(Br)ccc3O)nnn2-c2nonc2N)CC1	2.1%	-101.6*	16.2%	-8.0%	-6.9%	0.1%
NC(c1ccc(F)c(F)c1)c1nc(-c2ccc3ccccc3c2)cs1 (stereo unspecified)	x	-82.2*	x	-2.8%	27.5%	-19.9%
O=C(Nc1cccc(F)c1)N1CCc2nc(NCc3cccc(Oc4ccccc4)c3)ncc2C1	x	-77.8*	x	-4.9%	u	3.1%[18.4 µM]
